Structures are written as SMILES. Among all 69,000 compounds or so, about 8,600 (12%) showed an effect of 50% or more. The sample as a whole holds a higher share of strong results than the screen did.

This assay relates to Plasmodium berghei. As to the kind of experiment: Screen against P. berghei liver stage (PbLuc), transformed with Luciferase, at 10uM. The format is functional, HepG2. As to conditions: tested at 10 uM.
On to `CCc1nc(C2CCCN(C(=O)c3ccncc3)C2)no1` (stereo unspecified), for which the INHIBITION was found to be -61.4%. `CS(=O)(=O)NC[C@]12COC[C@H]1CN(CCc1ccccc1)C2`: the INHIBITION is listed as 65.1%. For `Clc1ccc(Cc2nc(CNCCn3cccn3)cs2)cc1` the value was 16.6%; for `CC(C)(O)CCc1cccc(C(=O)N2CCC[C@H]2CN2CCCC2)c1`, 1.56%. Then `CC(NC(=O)CN(C)S(C)(=O)=O)c1nnc2n1CCCCC2` (stereo unspecified), with 38.6%; and `O=C(Cc1ccc(S(=O)(=O)C(F)F)cc1)N1CCC1`, with 43.9%. Then `CN(C)C(=O)N1CCC2(CC(=O)N(c3cccc(C#N)c3)C2)C1` (stereo unspecified), with 7.65%; and `COc1ccc(CN(C(=O)C2CCCOC2)c2ccncc2)cc1` (stereo unspecified), with 66.3%.

`CN(CC1(C)COC1)C(=O)c1cc(-c2ccnn2C)nc2ccccc12`: the INHIBITION was 1.9%. Take `O=C(NCCn1ccnc1)N1CCN(Cc2ccsc2)CC1`: the INHIBITION is reported as 19.5%. Take `COC(=O)c1cc(C)nc(N2CCN(Cc3ccn(C(C)C)c3)CC2)n1`: the INHIBITION was found to be 24.2%.

As for `CN(C)CCN1CCC2(CCN(C(=O)c3cccc(F)c3)CC2)C1=O`, the INHIBITION was determined as 0.112%. Consider `Cc1cccc(CC(=O)NC2CCN(C(=O)NC(C)(C)C)CC2)c1`, for which the INHIBITION was -38.4%. For `Cc1n[nH]c(C2CN(CC(=O)NCc3sccc3C)CCO2)n1` (stereo unspecified) the value was -7.36%. Then `CCCc1n[nH]c(C2CN(C(=O)CCCn3ccnc3C)CCO2)n1` (stereo unspecified), with 87.2%; and `Cc1nc(COC[C@@]23CCC[C@@H]2CN(CC2CCOCC2)C3)cs1`, with -5.63%; and `CCC(=O)c1ccc(OCC(=O)NCC2CC(CC)=NO2)cc1` (stereo unspecified), with 52.6%. Then `COc1c(CNC2(c3noc(C)n3)CCC2)c(C)nn1C`, with -81.2%; and `CN(C(=O)CCc1nc(C2CC2)no1)c1cc(C#N)c2ccccc2n1`, with 23.1%. For the compound `O=C(OC1CCC1)c1ncccc1OCC(F)(F)F`, the INHIBITION turned out to be 8.08%. For `NC(=O)C1CCN(CC(=O)N(Cc2ccccc2)Cc2nccs2)CC1`, the INHIBITION is listed as 2.15%. As for `CCN(Cc1nonc1C)C(=O)c1cc(C(F)(F)F)nn1C`, the INHIBITION turned out to be 29.9%.

With `COc1ccc(C(CNC(=O)NCc2csc(C)n2)N(C)C)cc1` (stereo unspecified), the INHIBITION came to 23.5%.

For the compound `Cc1cccc(CN2C[C@@H]3CN(C(=O)C4CC=CC4)C[C@@H]3C2=O)n1`, the INHIBITION was found to be 14.9%.

For `FC(F)(F)CCc1ccnc(N2CCN(CCc3ccncc3)CC2)n1`, the INHIBITION stood at 66.1%.

`CCOC(=O)CNC(=O)c1cc2n(n1)CCCO2`: the INHIBITION was -0.996%. On to `CCS(=O)(=O)Cc1nnnn1-c1ccccc1`, for which the INHIBITION is listed as 61.1%. For `Cc1cccc(NC(=O)Cn2ncc(SCC(N)=O)c(Cl)c2=O)c1C` the value was 50.5%; for `Cc1cccc(C(=O)NCc2ccc(N3CCCCCC3)nc2)n1`, 87.3%. For `CC(C)N(C)CC(=O)N(C)Cc1nc(C(F)(F)F)cs1` the value was 22.7%; for `N#Cc1nccnc1N1CCC(Cc2ccccc2)C1` (stereo unspecified), 0.672%. Consider `CC(=O)NCC(=O)N1CCc2c(CN(C)C)nn(C(C)C)c2C1`, for which the INHIBITION was 34.9%. For `Cc1csc2c(C3CCCN(C(=O)CCn4cncn4)C3)nc(C)n12` (stereo unspecified) the value was 5.34%; for `CCN1CCC(CC(=O)N2CCc3sc(C(=O)N(C)C)cc3C2)CC1`, 64%. For `O=C(NC1CCC1)c1cccc(S(=O)(=O)NCc2nc(C3CC3)no2)c1` the value was -9.2%; for `CC(C)(C)c1ccc(S(=O)(=O)CCNC(=O)c2cnccn2)cc1`, 26.8%; for `CCC(CO)N(Cc1ccccn1)Cc1ccc(-c2ccn[nH]2)s1` (stereo unspecified), 47.2%. For `CC(=O)N1CCC(c2cnc(-c3c(C)n[nH]c3C)cn2)CC1` the value was 49.6%; for `Cc1ccc(C)c(OCCN2CCC(N3CCNC3=O)CC2)c1`, 38.1%; for `Cc1ccc(C(=O)N2CC[C@]3(C[C@@H](OCc4ccccn4)CO3)C2)nc1`, 35.7%. `COc1ccc(CNCc2c(C)nc3sc(C)cn23)c(OC)c1OC`: the INHIBITION is on record as 64.6%.

Take `NC(=O)C(CNC(=O)Cc1ccc(F)cc1)Cc1ccc(F)cc1` (stereo unspecified): the INHIBITION was 29.2%. For `Cc1ncc(CNCCO)c2cc(C(=O)c3ccc(Br)cc3)oc12` the value was 59.2%; for `O=C1CCCN1C1CCCN(CCOc2ccc(F)cc2)C1` (stereo unspecified), 31.2%; for `CCc1nccn1CCC(=O)N1CCCC1c1cncc(NC)n1` (stereo unspecified), 2.365%.

For the compound `O=C(CCCn1cccn1)N1CCCC(n2cncn2)C1` (stereo unspecified), the INHIBITION was 12.9%. Then `COCc1cccc(CNC(=O)CNc2ccccc2C(C)=O)c1`, with 11.4%; and `NC(=O)c1csc(N2C[C@@H](CN3CCOCC3)[C@@H](CO)C2)n1`, with 20.645%. For the compound `CCS(=O)(=O)NCC(Cc1cccc(F)c1)N1CCNC1=O` (stereo unspecified), the INHIBITION is given as 23.1%. `Cc1nn(C)c(C)c1CN(C)c1nc(C2CCCC2)nc2c1cnn2C`: the INHIBITION is listed as 42.6%. For `CCCN1CCN(Cc2cn(CCC(N)=O)c3ccccc23)CC1`, the INHIBITION is reported as 39.8%.

Values taken from ChEMBL document CHEMBL4513216, “Probing the Open Global Health Chemical Diversity Library for Multistage-Active Starting Points for Next-Generation Antimalarials” (ACS Infect Dis, 2020).
